Our source for the growth values is PubChem BioAssay (NCI).

The panel holds about 83,000 compounds, 20% with a hit somewhere; the sample as a whole holds those more often.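 Interpretation: 100, growth as untreated; towards 0, rising growth inhibition; 0, no net growth; 0 to -100, cell death. Compounds scoring below 10 were considered active.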 Values without a mark were called inactive. Activity calls are given as the source filed them.

Among the test systems are HCT-15 colon; HT29 colon; SNB-75 CNS; SNB-19 CNS; U251 CNS; PC-3 prostate; SK-MEL-5 melanoma; UACC-62 melanoma; LOX IMVI melanoma; SK-MEL-28 melanoma.
What all share (experiment): NCI-60 one-dose screen, 48 h (100 = growth as untreated, 0 = no growth, -100 = all killed)
Common to all, as to settings: 10 µM unless noted

Take `C=C1CC[C@@H]2C(C)(C)[C@H](O)CC[C@@]2(C)[C@@H]1COc1ccc2ccc(=O)oc2c1`: the growth in the experiment with HCT-15 colon is 56.2%; in the experiment on HT29 colon, 84.1%; in the experiment with SNB-75 CNS, 98.5%; in the experiment with SNB-19 CNS, 86.2%; with U251 CNS it was 83.1%; with PC-3 prostate, 25.2%. For the same compound, the growth with SK-MEL-5 melanoma was 19.1%; with UACC-62 melanoma, 24.5%; in the experiment on LOX IMVI melanoma, 36.5%; in the experiment on SK-MEL-28 melanoma it was 73.6%.

`O=C(/C=C/c1ccccc1)c1ccc(-n2cc(CN3CCN(c4cc5c(cc4F)c(=O)c(C(=O)O)cn5C4CC4)CC3)nn2)cc1`: the growth with HCT-15 colon is 91.6%; in the experiment on HT29 colon it was 79.2%; in the experiment on SNB-75 CNS, 72.3%; with SNB-19 CNS, 72%; with U251 CNS, 42.2%; with PC-3 prostate, 79.3%. Also, the growth in the experiment with SK-MEL-5 melanoma was 77.6%; with UACC-62 melanoma, 73.8%; with LOX IMVI melanoma it was 36.2%; in the experiment on SK-MEL-28 melanoma, 88.2%.

As to `CC1=C(Cl)C(=O)c2cc(C)ccc2C1=O`, the growth in the experiment on HCT-15 colon was 100%; with HT29 colon it was 103%; in the experiment on SNB-75 CNS, 88.9%; in the experiment on SNB-19 CNS, 106%; with U251 CNS it was 96.2%; with PC-3 prostate, 89.6%. Besides, the growth with SK-MEL-5 melanoma was 101%; in the experiment on UACC-62 melanoma, 96%; with LOX IMVI melanoma it was 100%; in the experiment on SK-MEL-28 melanoma, 94.9%.

As to `CN1c2ccccc2S(=O)(=O)n2c(SCC(=O)Nc3nc4ccc(F)cc4s3)nnc21`, the growth in the experiment with HCT-15 colon was 119%; in the experiment with HT29 colon, 119%; in the experiment with SNB-75 CNS, 90.7%; in the experiment on SNB-19 CNS it was 107%; in the experiment with U251 CNS it was 127%; in the experiment on PC-3 prostate, 87.8%. Moreover, the growth with SK-MEL-5 melanoma was 87.2%; with UACC-62 melanoma, 96.5%; in the experiment with LOX IMVI melanoma, 92.5%; in the experiment on SK-MEL-28 melanoma it was 127%.

As to `C=CC(=O)Nc1cccc(Oc2nccc(Nc3nnc(-c4ccc(Br)cc4)s3)n2)c1`, the growth is 88.6% with HCT-15 colon; 116% in the experiment with HT29 colon; 87.5% in the experiment on SNB-75 CNS; 97% in the experiment with SNB-19 CNS; 97.5% in the experiment on U251 CNS; 89.5% with PC-3 prostate. Also, the growth with SK-MEL-5 melanoma is 94.7%; with UACC-62 melanoma, 87.6%; with LOX IMVI melanoma, 91.9%; in the experiment with SK-MEL-28 melanoma it was 108%.

Consider `COC(=O)c1c(C)nc(C)c2c1C(=O)C=C(NCc1ccccc1)C2=O`, for which the growth with HCT-15 colon was 73.3%; with HT29 colon it was 92%; with SNB-75 CNS, 88.9%; in the experiment with SNB-19 CNS it was 93.2%; in the experiment with U251 CNS it was 99%; with PC-3 prostate, 75.6%. For the same compound, the growth was 51.4% in the experiment with SK-MEL-5 melanoma, 65.8% in the experiment with UACC-62 melanoma, 61.7% in the experiment on LOX IMVI melanoma and 108% in the experiment on SK-MEL-28 melanoma.

Take `CN(C)c1ccc(C(=S)c2ccc(N(C)C)cc2)cc1`: the growth in the experiment on HCT-15 colon is 43%; with HT29 colon, 30.9%; with SNB-75 CNS it was 78.1%; in the experiment on SNB-19 CNS, 72.6%; in the experiment on U251 CNS, 62.4%; with PC-3 prostate it was 71.2%. The growth in the experiment with SK-MEL-5 melanoma is 30.5%; with UACC-62 melanoma, 52.2%; with LOX IMVI melanoma, 69%; with SK-MEL-28 melanoma, 84.4%.

As to `COc1ccc(Oc2ccc(/C=C/C(=O)c3cc4ccccc4oc3=O)cc2)cc1`, the growth was 80.5% in the experiment on HCT-15 colon; 108% with HT29 colon; 50.2% in the experiment on SNB-75 CNS; 91.7% in the experiment with SNB-19 CNS; 87% in the experiment with U251 CNS; 75.3% in the experiment with PC-3 prostate. The growth in the experiment on SK-MEL-5 melanoma was 92.7%; in the experiment with UACC-62 melanoma, 76.7%; in the experiment with LOX IMVI melanoma, 70.7%; in the experiment with SK-MEL-28 melanoma, 98.6%.

For the compound `C=C1SC(=Nc2ccccc2Cl)N(C(=O)c2sc3ccccc3c2Cl)C1(C)C`, the growth with HCT-15 colon is 81.4%; in the experiment on HT29 colon, 61.6%; in the experiment with SNB-75 CNS, 42.6%; in the experiment on SNB-19 CNS it was 42.9%; in the experiment with U251 CNS, 49.2%; in the experiment on PC-3 prostate, 30.7%. Also, the growth in the experiment on SK-MEL-5 melanoma is 66.7%; in the experiment with UACC-62 melanoma, 60%; in the experiment with LOX IMVI melanoma it was 77.3%; with SK-MEL-28 melanoma, 113%.

For `COC1C(O)CC(OC2CC(OC3CC(O[C@@H]4C(=O)c5c(cc6cc(OC7CC(OC8CC(O)C(O)C(C)O8)C(O)C(C)O7)c(C)c(O)c6c5O)CC4[C@H](OC)C(=O)C(C)=O)OC(C)C3O)OC(C)C2O)OC1C` (stereo not given in full), the growth in the experiment on HCT-15 colon is -2.22% (active); with HT29 colon it was -19.8% (active); with SNB-75 CNS, -80.9% (active); in the experiment with SNB-19 CNS, 11.2%; in the experiment with U251 CNS it was 1.19% (active); in the experiment on PC-3 prostate it was -1.97% (active). The growth in the experiment with SK-MEL-5 melanoma was -40.4% (active); in the experiment with UACC-62 melanoma it was -30.3% (active); in the experiment with LOX IMVI melanoma, -2.05% (active); in the experiment on SK-MEL-28 melanoma, -20.6% (active).

As to `C=C(C)[C@@H]1CC[C@]2(C(=O)N3CCN(C)CC3)CC[C@]3(C)[C@H](CC[C@@H]4[C@@](C)(CCC(=O)O)[C@H](C(=C)C)CC[C@]43C)[C@@H]12`, the growth is 82.5% in the experiment with HCT-15 colon; 78% with HT29 colon; 76% in the experiment on SNB-75 CNS; 93.6% in the experiment with SNB-19 CNS; 79.7% in the experiment on U251 CNS; 55.4% with PC-3 prostate. In addition, the growth with SK-MEL-5 melanoma is 82.7%; in the experiment with UACC-62 melanoma, 71.3%; in the experiment with LOX IMVI melanoma, 92.5%; with SK-MEL-28 melanoma, 99%.

For `O=C1CCC(C(=O)N/N=C/c2cc(F)ccc2F)N1` (stereo not given), the growth in the experiment with HCT-15 colon was 98.6%; in the experiment with HT29 colon it was 106%; with SNB-75 CNS, 80.7%; in the experiment on SNB-19 CNS it was 98.9%; in the experiment with U251 CNS, 98%; in the experiment on PC-3 prostate it was 95.8%. Further, the growth was 100% in the experiment on SK-MEL-5 melanoma, 98.1% in the experiment on UACC-62 melanoma, 95.1% in the experiment with LOX IMVI melanoma and 108% in the experiment with SK-MEL-28 melanoma.

Regarding `CCOC(=O)C#Cc1c(C(=O)OCC)nnn1[C@@H]1O[C@H](COC)[C@@H](OC)[C@H]1OC`, the growth is -12.2% (active) with HCT-15 colon; 24.9% with HT29 colon; 72.9% with SNB-75 CNS; 97.9% in the experiment with SNB-19 CNS; 102% with U251 CNS; 92.4% in the experiment with PC-3 prostate. Moreover, the growth with SK-MEL-5 melanoma was 98.3%; with UACC-62 melanoma, 93.8%; with LOX IMVI melanoma it was 67%; in the experiment on SK-MEL-28 melanoma, 96.3%.
